Results as given in PubChem BioAssay (NCI).
The panel holds about 79,000 compounds, 15% with a hit somewhere; the sample as a whole holds those more often. Rule as the data show it: active = growth inhibition above about 70%; inactive = the rest.

Tests used:
[1] = NCI Yeast Anticancer Drug Screen. Data for the rad50 strain (AID 155);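 also: 0% = growth of vehicle-only cultures of the same strain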; conditions: S. cerevisiae rad50 strain growth inhibition; at 50.0 µM; hits give high values
How it was run: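 A DNA repair-deficient yeast mutant serves as the test organism; compound-induced growth inhibition is calculated against vehicle-treated cells.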

[2] = NCI Yeast Anticancer Drug Screen. Data for the mec2-1 strain (AID 157); conditions: S. cerevisiae mec2-1 strain, at 50.0 µM, hits give high values
How it was run: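 Cells of the genetically defined mec2-1 yeast strain are incubated with test compound. Inhibition of growth is calculated against vehicle-treated controls.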

[3] = NCI Yeast Anticancer Drug Screen. Data for the sgs1 mgt1 strain (AID 161);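 also: 0% = growth of cultures given vehicle only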; conditions: S. cerevisiae sgs1 mgt1 strain, at 50.0 µM, hits give high values
How it was run: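 Inhibition of yeast growth, normalised to vehicle-treated controls, is reported for a strain bearing genetic alterations in DNA damage repair.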

[4] = NCI Yeast Anticancer Drug Screen. Data for the cln2 rad14 strain (AID 165);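 also: 0% = growth equal to vehicle treated cultures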; conditions: S. cerevisiae cln2 rad14 strain, at 50.0 µM, hits give high values
How it was run: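 The screen exposed genetically defined yeast (cln2 rad14) to test compounds and scored growth inhibition relative to vehicle-treated controls.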

[5] = NCI Yeast Anticancer Drug Screen. Data for the bub3 strain (AID 167); conditions: S. cerevisiae bub3 mutant strain, at 50.0 µM, hits give high values
How it was run: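 Inhibition values come from growth of compound-treated mutant yeast normalised to vehicle-treated controls.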

[6] = NCI Yeast Anticancer Drug Screen. Data for the mlh1 rad18 strain (AID 175); conditions: S. cerevisiae mlh1 rad18 strain growth inhibition; at 50.0 µM; hits give high values
How it was run: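 Compound-treated yeast growth, normalised to vehicle controls. Strain bears defined DNA repair mutations.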

Measured: growth inhibition

OCCN(CCO)c1cc(/C=C/c2cccc3ccccc23)nc2ccccc12
inactive: [1] 56.9% | [2] 11.3% | [3] 39.6% | [4] 3.85% | [5] -6.5% | [6] 37.4%

CCCCCCC1OCCO1
inactive: [1] 29.8% | [2] 2.8% | [3] 16.5% | [4] -12.8% | [5] -4.8% | [6] 15.1%

CCC(Nc1ccccc1)C(=O)O (stereo not given)
inactive: [1] -4.45% | [2] -13.7% | [3] -8.9% | [4] -16.9% | [5] -8.7% | [6] 4.15%

CCCCC(CC)C(=S)N1CCOCC1 (stereo not given)
inactive: [1] 0.95% | [2] -30.4% | [3] -18.8% | [4] 7.25% | [5] -4.65% | [6] -9.25%

COc1cc(C2C(Cl)C(=O)N2NC(=O)c2ccc(N)cc2)cc(Br)c1O (stereo not given)
inactive: [1] 16.3% | [2] 0.95% | [3] 4.05% | [4] -38% | [5] 5.85% | [6] -11.2%

CC/C(CC(=O)CCC(=O)Nc1ccccc1[N+](=O)[O-])=N/NC(=O)C[n+]1ccccc1
inactive: [1] -1.8% | [2] 6.9% | [3] -56.1% | [4] 16.4% | [5] -1.35% | [6] -12.7%

CCN(CC)CCC1(C#N)Cc2ccccc2N(CC)c2ccccc21 (stereo not given)
inactive: [1] 41.8% | [2] 5.05% | [3] 9.45% | [4] 15.6% | [5] 7.3% | [6] -19.6%

NC1=NCCN1
inactive: [1] 31.9% | [2] 11.3% | [3] 3.5% | [4] -1.85% | [5] 16.8% | [6] 24.3%

C=CC1OCC2(CO1)COC(C=C)OC2 (stereo not given)
inactive: [1] 12.4% | [2] -11.7% | [3] 2.4% | [4] -7.55% | [5] -12.4% | [6] 2.75%

O=C(NNC(=O)C(F)(F)F)C(F)(F)F
inactive: [1] 0.55% | [2] -3.4% | [3] -5.1% | [4] -10% | [5] -12.8% | [6] -2%

CC(=O)Oc1ccc2cc(Br)ccc2c1N(C(C)=O)C(C)=O
inactive: [1] 13.1% | [2] -7.35% | [3] 10.8% | [4] -66.5% | [5] 24.6% | [6] -1.85%

COC(=O)N/N=C(/Cc1occc(=O)c1O)C(=O)Nc1ccc([N+](=O)[O-])cc1[N+](=O)[O-]
inactive: [1] -11.1% | [2] -12.9% | [3] -26.4% | [4] 3.3% | [5] 5.25% | [6] 8.1%

CCOCCC12CCCCC1C/C(=N/OC(C)=O)c1ccccc12 (stereo not given)
inactive: [1] 9.3% | [2] -5.95% | [3] -0.45% | [4] 1.2% | [5] 15.7% | [6] 35.8%

CC1(C)C([N+](C)(C)C)CS1(=O)=O (stereo not given)
inactive: [1] 1.9% | [2] -18.9% | [3] -13.8% | [4] -11.1% | [5] 9.65% | [6] -6.45%

O=c1[nH]c2cc(Cl)ccc2nc1/C=C(\O)c1ccc([N+](=O)[O-])cc1
inactive: [1] 25.6% | [2] 21.8% | [3] 37.4% | [4] 7.85% | [5] 6.55% | [6] 54%

O=[N+]([O-])c1nccn1CCC[n+]1cccc2ccccc21
inactive: [1] -38.6% | [2] -17.2% | [3] -14.2% | [4] -14.9% | [5] -19.9% | [6] -13.4%

C/C(=N/NC(N)=S)c1c[nH]c(=O)[nH]c1=O
inactive: [1] -3% | [2] -16.6% | [3] -4.45% | [4] -9.6% | [5] -5.95% | [6] -7.35%

NC(=O)c1nnn2c1nc(N)c1cc(Cl)ccc12
inactive: [1] -28.4% | [2] -26.6% | [3] -9.55% | [4] -18.4% | [5] -27.6% | [6] -22.6%

CC1CC(C)(C)NC(c2ccccc2)O1 (stereo not given)
inactive: [1] 1.75% | [2] -5% | [3] 1.3% | [4] 10.1% | [5] -14.4% | [6] 29.4%

Nc1nc2c(c(=O)[nH]1)C(c1ccc(Cl)cc1)C=C(c1ccccc1)N2 (stereo not given)
inactive: [1] 5.6% | [2] 14.8% | [3] 3.8% | [4] -1.85% | [5] -4.75% | [6] -33.5%
